The source made the active and inactive calls.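 The calls were made as follows: active = compounds that raised 12-lipoxygenase product formation in the cuvette follow-up test, with a fitted potency; inactive = the rest, inconclusive results apart.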

This assay deals with Polyunsaturated fatty acid lipoxygenase ALOX12 (Homo sapiens) (UniProt P18054). The experiment in a line: Activators of 12-hLO (12-human lipoxygenase): 12hLO Cuvette-Based Hit Validation Assay of Followup Compounds. The following applies: purified 12-hLO, cuvette UV 234 nm product formation. As to the method: The enzyme activity of 12-hLO was determined by a direct measurement of product formation by monitoring the absorbance at 234 nm in a 2 mL cuvette. IC50 values of inhibitors were obtained by measuring the enzymatic rate at a variety of concentrations (Carroll et al, Segraves et al). This assay was used to validate active or inconclusive putative activators identified in the primary screen (see related BioAssay AIDs). Assay Provider: Holman, T.R., University of California, Santa Cruz Screening Center PI: Austin, Christopher P. Screening Center: NIH Chemical Genomics Center
Polyunsaturated fatty acid lipoxygenase ALOX12 (Homo sapiens), sequence (P18054 whole entry, looked up): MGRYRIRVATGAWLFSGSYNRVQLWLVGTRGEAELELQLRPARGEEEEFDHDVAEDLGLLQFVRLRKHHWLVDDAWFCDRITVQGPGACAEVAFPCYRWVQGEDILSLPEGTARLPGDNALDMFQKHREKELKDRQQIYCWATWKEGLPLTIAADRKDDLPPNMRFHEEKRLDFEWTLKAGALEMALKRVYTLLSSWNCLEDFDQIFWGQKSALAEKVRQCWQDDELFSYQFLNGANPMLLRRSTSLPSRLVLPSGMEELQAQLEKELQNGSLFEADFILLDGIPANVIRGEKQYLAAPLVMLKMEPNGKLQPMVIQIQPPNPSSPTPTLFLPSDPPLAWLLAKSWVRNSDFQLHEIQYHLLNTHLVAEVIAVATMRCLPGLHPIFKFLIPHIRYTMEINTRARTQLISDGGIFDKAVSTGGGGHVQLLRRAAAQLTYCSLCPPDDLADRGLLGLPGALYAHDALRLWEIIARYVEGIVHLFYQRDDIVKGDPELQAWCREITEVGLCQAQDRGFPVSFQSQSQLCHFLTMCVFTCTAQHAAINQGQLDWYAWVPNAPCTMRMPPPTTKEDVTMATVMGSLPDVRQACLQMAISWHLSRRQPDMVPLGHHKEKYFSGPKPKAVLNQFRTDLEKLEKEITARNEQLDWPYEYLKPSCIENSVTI
For control experiments, 2 mL of substrate buffer (10 uM arachidonic acid / 25 mM HEPES / 0.01% (v/v) Triton X-100, pH 8.0) was aliquoted in a cuvette with a magnetic stir bar. After equilibrium was ensured, an aliquot of inhibitor solvent was added (DMSO), and equilibrium was once again assured. The reaction was started by adding enzyme to the cuvette and the reaction was followed until completed. The inhibition experiments were performed as above, except the actual inhibitory compound was added instead of vehicle. To achieve an IC50, typically 5 concentrations of the inhibitor were studied. If the inhibitor concentration was constant, then five different reaction volumes were used. Step \ Parameter \ Value \ Description 1; UV-Vis; 234 nm; Equilibration 2; Reagent; 2 mL; Substrate buffer 3; UV-Vis; 234 nm; Equilibration 4; Reagent; varies; Compound 5; UV-Vis; 234 nm; Equilibration 6; Reagent; 50-200 nM; Enzyme 12-hLO 7; UV-Vis; 234 nm; Enzymatic reaction Step \ Notes 1; Blank cuvette to air. 2; 10 uM AA, 25 mM HEPES, 0.01% Triton X-100, pH 8. 3; No change in absorbance ensured. 4; Compound vehicle or compound in various concentrations depending on potency. 5; No change in absorbance ensured. 6; Enzyme concentration to achieve reaction rate between 0.02 and 0.04 AU/s. 7; Enzymatic reaction visualized until completion.
`COc1ccc(C(Nc2ccccn2)c2c(NC(=O)c3ccco3)sc(C)c2C)cc1` (centres undefined): the compound was classed as inactive.
On to `COc1ccc(C(=O)Nc2cc(C(=O)c3ccccc3)c(C)oc2=O)cc1`, for which the Potency was 61.6 µM (active).
Regarding `Oc1ccccc1-c1cc(-c2cccc(F)c2)n[nH]1`, the compound was called inactive.
For `CC(Oc1ccc(Cl)cc1Cl)C(=O)NC1=NN(c2ccccc2)C(=O)C1` (centres undefined), the compound was classed as inactive.
As for `CCOC(=O)CNC(c1ccccc1)c1cc(Br)ccc1NC(=O)CCN1CCOCC1` (centres undefined), the Potency is 70 µM (active).
Take `O=C1c2ccccc2NC(c2ccc(Cl)cc2Cl)N1O` (centres undefined): the Potency is 53.1 µM (active).
Regarding `COc1cc(CNc2ccc(N3CCCC3)cc2)ccc1OCc1ccccc1`, the compound was classed as inactive.
As to `Oc1ccc(-c2nc(-c3ccc(O)c(O)c3)cs2)cc1`, the outcome was inactive.
Regarding `O=C(Nc1nnc(-c2ccc(Cl)cc2)o1)c1ccccc1Br`, the result was inactive.
Same read-out and setting: next, `O=C(CSc1n[nH]c(-c2ccccc2)n1)c1ccc(O)c(O)c1`: “inactive”; `c1ccc(-c2nc(NCc3cccnc3)c3oc4ccccc4c3n2)cc1`: “inactive”.
With `COc1cccc(-c2cnc(NCc3cc(Cl)ccc3O)n2C)c1`, the result was inactive.
Still for that read-out and setting: for `Oc1ccc(Cl)cc1-c1cc(-c2ccco2)[nH]n1` the value was “inactive”; for `Cc1ccc(S(=O)(=O)Nc2ccc(NC(=O)Nc3cccc(C(F)(F)F)c3)cc2)cc1`, “inactive”.
On to `COc1ccc(-c2[nH]ncc2-c2ccc(Cl)cc2)c(O)c1`, for which the result was inactive.
For the compound `COc1ccc(/C=C/c2nc(-c3ccccc3O)n[nH]2)cc1`, the result was inactive.
For the compound `COc1ccc(-c2n[nH]c(C(F)(F)F)c2-c2cc3ccccc3o2)c(O)c1`, the compound was classed as inactive.
For the compound `COc1ccc(NC2=NCC(Cc3ccc(Br)cc3)S2)cc1` (centres undefined), the compound was called inactive.
On the same count and under the same terms, next, `COc1ccc(Cc2nc(C(=O)Nc3ccc(OC)cc3)cs2)cc1`: “inactive”.
